Structures are written as SMILES. The whole screen tested about 310,000 compounds, of which about 14,000 (4.5%) showed an effect of 50% or more. The effect is printed as a negative number. What follows is part of a selection rich in strong results, with near analogues and random picks from the rest.
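Also: peak tail current of the secondary pulse compared with the same well before compound.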

Sequence of human ether-à-go-go-related gene (hERG) potassium channel (Q12809 whole entry, looked up): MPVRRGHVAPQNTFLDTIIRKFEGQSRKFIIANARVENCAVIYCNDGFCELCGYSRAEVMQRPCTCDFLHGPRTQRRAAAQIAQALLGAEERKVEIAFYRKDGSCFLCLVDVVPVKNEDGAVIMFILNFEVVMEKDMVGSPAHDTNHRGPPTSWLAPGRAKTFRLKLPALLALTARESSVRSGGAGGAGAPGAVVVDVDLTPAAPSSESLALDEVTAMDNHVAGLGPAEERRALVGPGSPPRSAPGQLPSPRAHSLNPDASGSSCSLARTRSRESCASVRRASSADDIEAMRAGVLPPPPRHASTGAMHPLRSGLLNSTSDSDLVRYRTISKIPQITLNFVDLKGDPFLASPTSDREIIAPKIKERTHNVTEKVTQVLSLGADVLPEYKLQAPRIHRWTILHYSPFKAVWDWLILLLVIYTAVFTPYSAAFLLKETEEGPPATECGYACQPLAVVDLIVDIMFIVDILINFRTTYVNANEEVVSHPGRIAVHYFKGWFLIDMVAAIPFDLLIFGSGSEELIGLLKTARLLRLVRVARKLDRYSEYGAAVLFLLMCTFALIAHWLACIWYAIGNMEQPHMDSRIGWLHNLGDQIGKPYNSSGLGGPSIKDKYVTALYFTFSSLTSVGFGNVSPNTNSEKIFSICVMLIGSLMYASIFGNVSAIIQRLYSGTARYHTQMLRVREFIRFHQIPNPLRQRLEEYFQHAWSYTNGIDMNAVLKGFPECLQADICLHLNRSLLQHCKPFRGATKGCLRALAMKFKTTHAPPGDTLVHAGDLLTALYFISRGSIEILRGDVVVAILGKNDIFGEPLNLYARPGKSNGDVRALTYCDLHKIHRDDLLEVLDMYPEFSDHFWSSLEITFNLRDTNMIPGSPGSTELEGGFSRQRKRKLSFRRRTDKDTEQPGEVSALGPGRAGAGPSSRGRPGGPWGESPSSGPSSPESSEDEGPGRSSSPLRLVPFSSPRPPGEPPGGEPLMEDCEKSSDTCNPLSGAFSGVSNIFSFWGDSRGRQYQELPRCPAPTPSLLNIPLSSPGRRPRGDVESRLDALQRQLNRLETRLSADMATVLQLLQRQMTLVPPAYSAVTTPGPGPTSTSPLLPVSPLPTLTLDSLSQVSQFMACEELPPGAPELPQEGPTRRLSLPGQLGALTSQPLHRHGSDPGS

The experiment addresses human ether-à-go-go-related gene (hERG) potassium channel (human, UniProt Q12809). Put plainly: primary screen, population patch clamp on CHO cells stably expressing hERG; higher = less effect of the substance.
As for `Cc1ccc(NC(=O)C2CCCC2)cc1Cl`, the “hERG current change (%, negative = inhibition) at 10uM” value is reported as -2.92%. With `CCCNC(=O)/C=C/c1ccc(S(=O)(=O)Nc2ccccc2OC)cc1`, the “hERG current change (%, negative = inhibition) at 10uM” value is listed as -1.75%. For the compound `CC1=CC(c2ccc(Cl)cc2)n2ncnc2N1` (centres unmarked), the “hERG current change (%, negative = inhibition) at 10uM” value is -9.02%. For the compound `COC(=O)c1c(N(S(C)(=O)=O)S(C)(=O)=O)sc2c1CCN(c1ncc(C(F)(F)F)cc1Cl)C2`, the “hERG current change (%, negative = inhibition) at 10uM” value was 13%.

Take `Cc1ccc(N(CC(=O)NCc2ccc(F)cc2)S(=O)(=O)c2c(C)nn(C)c2C)cc1`: the “hERG current change (%, negative = inhibition) at 10uM” value was -24.5%. For `CCOC(=O)N1CCC(NC(=O)CSCc2nc(-c3ccccc3Cl)oc2C)CC1` the value was -19.5%; for `Cc1ccc(Cn2ccc(NC(=O)c3cc(-c4ccc(Cl)cc4)on3)n2)cc1`, 17.3%. Regarding `COc1cc(S(=O)(=O)NCc2ccncc2)c(OC)cc1Cl`, the “hERG current change (%, negative = inhibition) at 10uM” value is reported as 6.57%.

As to `C#CCOCCOCCOCCNc1nc(N2CCOCC2)nc(N2CCN(C(=O)[C@H](Cc3cc4ccccc4[nH]3)n3cc([C@@H](N)C(C)CC)nn3)CC2)n1.Cl` (some centres unmarked), the “hERG current change (%, negative = inhibition) at 10uM” value worked out at 9.81%. `O=C(N/C(=C/c1ccccc1)C(=O)N1CCCCC1)c1ccc(Br)o1`: the “hERG current change (%, negative = inhibition) at 10uM” value is -7.64%. As for `COc1ccc(C2CC(c3ccccc3)Nc3nc(N)nn32)cc1` (centres unmarked), the “hERG current change (%, negative = inhibition) at 10uM” value is reported as -25%. Turning to `Cl.O=C(CN1CCC(n2nnc3cc(F)ccc32)CC1)NCc1ccco1`, the “hERG current change (%, negative = inhibition) at 10uM” value is -35.6%. For `O=C(C1CCCN(S(=O)(=O)c2cc(Cl)ccc2Cl)C1)N1CCOCC1` (centres unmarked) the value was -33.2%; for `CCN(CC)C(=O)/C(=C\c1ccc2c(c1)OCO2)NC(=O)c1ccc(Br)cc1`, -63.5%. For `Cc1ccc(S(=O)(=O)N(C)c2ccc(C(=O)N3CCN(Cc4ccc5c(c4)OCO5)CC3)cc2)cc1` the value was -44.1%; for `COc1ccc(/C=N/n2cnc3c(sc(=S)n3-c3ccccc3)c2=O)cc1`, 13.4%; for `O=c1c2ccccc2[nH]c(=S)n1CCN1CCCCC1`, -1.11%. Regarding `Cc1sc2ncnc(N3CCN(S(=O)(=O)c4ccccc4)CC3)c2c1C`, the “hERG current change (%, negative = inhibition) at 10uM” value is on record as -18.6%.

`CN1CCN(c2ccc(Cl)cc2NC(=O)CC2OC(=O)c3ccccc32)CC1` (centres unmarked): the “hERG current change (%, negative = inhibition) at 10uM” value is on record as -74.5%. `CCOC(=O)C1CCCN(c2cc(=O)n(-c3ccccc3Cl)c(=O)[nH]2)C1` (centres unmarked): the “hERG current change (%, negative = inhibition) at 10uM” value was 9.43%. For `Cc1cc(Cl)ccc1NC(=S)NCCCN1CCCC1=O` the value was 7.99%. Take `Cc1ccc(Nc2nc(NCCO)c3ccccc3n2)cc1C.Cl`: the “hERG current change (%, negative = inhibition) at 10uM” value was -52.4%. Take `Cc1cc(C)cc(C(=O)NCCCc2ccccc2)c1`: the “hERG current change (%, negative = inhibition) at 10uM” value came to -4.26%. Take `CCN1CCN(c2c(Cl)cccc2NC(=O)c2cccs2)CC1`: the “hERG current change (%, negative = inhibition) at 10uM” value is recorded as -73.8%. Take `O=C(O)C1=C[C@@H](c2ccccc2)C[C@@H](OCCCCO)O1`: the “hERG current change (%, negative = inhibition) at 10uM” value is 8.4%.

Take `CCc1cc2c(N3CCN(C)CC3)ncnc2s1.Cl`: the “hERG current change (%, negative = inhibition) at 10uM” value is recorded as -29%. Consider `CCC1c2ccc(C)n2CCN1C(=O)Nc1ccccc1C(=O)OC` (centres unmarked), for which the “hERG current change (%, negative = inhibition) at 10uM” value is on record as 6.11%. With `CCC(CC(C)(C)O)C(=O)NNC(=S)Nc1ccccc1` (centres unmarked), the “hERG current change (%, negative = inhibition) at 10uM” value is 5.73%. On to `Cc1ccc(Oc2ccccc2NC(=O)CN2C(=O)NC3(CCCC3)C2=O)cc1`, for which the “hERG current change (%, negative = inhibition) at 10uM” value turned out to be 11%. On to `CC(C)c1ccc(N=C2N=C(N)c3ccccc32)cc1`, for which the “hERG current change (%, negative = inhibition) at 10uM” value was -59.2%. For the compound `COc1ccc(S(=O)(=O)N2CCCC(C(=O)N3CCCC3)C2)cc1OC` (centres unmarked), the “hERG current change (%, negative = inhibition) at 10uM” value was 4.14%.

As for `CN(Cc1ccc(-n2cccn2)cc1)Cc1cn(C)nc1-c1ccccc1F`, the “hERG current change (%, negative = inhibition) at 10uM” value is reported as -74.9%.

On to `O=C(CCNS(=O)(=O)c1cccc2nonc12)N1CCN(c2cccc(Cl)c2)CC1`, for which the “hERG current change (%, negative = inhibition) at 10uM” value is -50.6%. Regarding `Cc1ccc(OC2CCN(C(=O)C3CCC(=O)N(C4CC4)C3)CC2)cc1` (centres unmarked), the “hERG current change (%, negative = inhibition) at 10uM” value amounted to -15.8%. In the case of `Cc1ccc(OCCCCn2ccnc2C)c(C)c1.O=C(O)C(=O)O`, the “hERG current change (%, negative = inhibition) at 10uM” value is -64.1%.

For `CCCCCCCN1C2=NCCCN2c2ccccc21.Cl`, the “hERG current change (%, negative = inhibition) at 10uM” value is recorded as -58.5%. With `CC(=O)c1ccc(N2Cc3ccccc3C2)cc1`, the “hERG current change (%, negative = inhibition) at 10uM” value worked out at -2.58%. As to `COc1cccc(NC(=O)Cc2csc(NC(=O)Nc3ccccc3OC)n2)c1`, the “hERG current change (%, negative = inhibition) at 10uM” value was 18.2%. The result for `CCCCCCCN1C(Nc2ccccc2)=NC[C@@H]1C` reads -68%. Take `Cc1ccccc1NC(=O)CSc1nnc(-c2ccco2)c(-c2ccco2)n1`: the “hERG current change (%, negative = inhibition) at 10uM” value is listed as -53.9%. `NC(=O)c1cccnc1OCC(F)(F)F`: the “hERG current change (%, negative = inhibition) at 10uM” value came to 2.21%. As for `CCOc1ccc2nc(N3CCC(C(=O)N4CCN(c5ccccn5)CC4)CC3)sc2c1`, the “hERG current change (%, negative = inhibition) at 10uM” value is -45.7%. As for `COC(=O)c1[nH]c2ccc(C)cc2c1NC(=O)CN1CCN(C(=O)c2ccccc2)CC1.Cl`, the “hERG current change (%, negative = inhibition) at 10uM” value was -52.1%. In the case of `Cc1cccc(CN2CCC(n3nccc3NC(=O)c3ccccc3C)CC2)n1`, the “hERG current change (%, negative = inhibition) at 10uM” value is given as -19.9%.

These data come from PMC4336329 (PLoS ONE, 2015).
